This passage reports INHIBITION results from ChEMBL document CHEMBL4513216, “Probing the Open Global Health Chemical Diversity Library for Multistage-Active Starting Points for Next-Generation Antimalarials” (ACS Infect Dis, 2020).

Among all 68,000 compounds or so, about 2,700 (4%) showed an effect of 50% or more. Only a selection was taken, and strong results are over-represented in it overall.

The test system of this assay is Plasmodium berghei. In words: Screen against P. berghei liver stage (PbLuc), transformed with Luciferase, at 2uM. Type of assay: functional, HepG2. The settings on record: tested at 2 uM.
As for `O=C(Cc1ccccn1)N1CCn2cc(Cn3cncn3)nc2C1`, the INHIBITION was -33.15%.

In the case of `CN(C)C(=O)COCC1CN(Cc2ccco2)Cc2ncn(C)c21` (centres undefined), the INHIBITION was found to be -45.9%.

For the molecule `Cc1nn(C)c(N2CCOCC2)c1CNCc1ccnn1C`, the INHIBITION was 8.06%.

For the molecule `COc1ccc2c(c1)CCCC2CC(=O)NCC(=O)O` (centres undefined), the INHIBITION is -35.22%.

On to `c1ccc(CN2CCC3(CC2)CC(Nc2nccs2)CO3)nc1` (centres undefined), for which the INHIBITION is listed as -14.97%.

For the molecule `CCOc1ccc(NC2CCN(C3CC3)C2=O)cn1` (centres undefined), the INHIBITION was determined as -13.8%.

For `Cc1ccsc1C(O)CNC(=O)Cc1ccc(F)cc1` (centres undefined), the INHIBITION is 33.35%.

With `Cc1cc(C)c(Cn2cncn2)cc1CN1CC[C@H](CO)[C@@H](O)C1`, the INHIBITION was -64.63%.

`COc1cc(C(=O)NS(=O)(=O)c2cccc(C#N)c2)ccc1C`: the INHIBITION was found to be 23.92%.

As to `OC1CCN(c2cnnc3ccccc23)CC1`, the INHIBITION is recorded as -1.81%.

On to `Cc1cc(C[S+]([O-])CC(=O)Nc2c(C)cccc2C)no1` (centres undefined), for which the INHIBITION is 51.21%.

With `CCc1ncc(C(=O)N2CCCCC2Cn2cccn2)s1` (centres undefined), the INHIBITION came out at 63.95%.

For the molecule `Cc1ccc(C2COCCN2C(=O)c2ccc(C#N)cc2)o1` (centres undefined), the INHIBITION came to 54.44%.

Take `Cc1ccc(NC(=O)Cn2ccc3c(=O)n(C)ccc32)cc1F`: the INHIBITION is on record as 41.86%.

With `FC1(F)CCN(Cc2ccccn2)CC12CCN(c1cccnc1)C2` (centres undefined), the INHIBITION was 2.07%.

With `O=C1N(Cc2cccnc2)C[C@H]2CN(S(=O)(=O)c3ccccc3)CCN12`, the INHIBITION is 40.83%.

On to `CC(=O)c1cccc(OCC(=O)NS(=O)(=O)c2ccc(C)s2)c1`, for which the INHIBITION amounted to -36.13%.

`CCC(C)NC(=O)Nc1ccc(CN2CCOC2=O)cc1` (centres undefined): the INHIBITION is on record as -5.28%.

Regarding `COc1cc(-c2nc3c([nH]2)CCCNC3=O)ccc1OC(C)C`, the INHIBITION is -20.6%.

In the case of `COc1ccccc1C(O)CNCc1c(C(C)C)nn(C)c1N(C)C` (centres undefined), the INHIBITION was 63.95%.

As for `Cc1nc(N2CCCC2)nc2c1CCN(C(=O)CC1CCCC1)CC2`, the INHIBITION was 1.33%.

For `Cc1ncc(CNC(=O)CCc2ccccc2F)c(C2CCCN2C)n1` (centres undefined), the INHIBITION was 4.66%.

With `CCOC(C)C(=O)N(C)C1CCN(c2ccc(OC)cc2)CC1` (centres undefined), the INHIBITION is reported as 73.09%.

Regarding `CN(CC(=O)NCC(F)(F)F)C(=O)c1ccc(C(=O)OC(C)(C)C)cc1`, the INHIBITION is -16.4%.

Regarding `CC(C)c1nc(C2CCCN(C(=O)c3cccc4c3OCO4)C2)no1` (centres undefined), the INHIBITION is 17.59%.

In the case of `COCCN1CCc2ncnc(NC(C)C)c2CC1`, the INHIBITION is recorded as 3.6%.

Consider `CCc1ccc(NC(=O)N2C[C@@H]3C[C@H](C(=O)NC)[C@H](C2)O3)cc1`, for which the INHIBITION is -56.73%.

Turning to `O=C(c1cc(CC2(NCc3ccccc3)COC2)no1)N1CCCCC1`, the INHIBITION was 56.76%.

As to `Cc1cncc(C2CCCN(C(=O)c3ccc(C)[nH]c3=O)C2)n1` (centres undefined), the INHIBITION is 17.71%.

With `CN(C)Cc1cnc(C2CCN(C(=O)c3ccccc3F)C2)[nH]1` (centres undefined), the INHIBITION is given as -17.01%.

Take `Cc1ccc(-c2cn[nH]c2C2CCCN(c3ccnc(C)n3)C2)cc1` (centres undefined): the INHIBITION was -8.3%.

As to `O=C1NCC2(CCCN(C(=O)c3ccc4c(c3)OCCO4)CC2)O1` (centres undefined), the INHIBITION is listed as 24.36%.

For the molecule `CCOc1ccc(Oc2cc(N)ccn2)cc1`, the INHIBITION worked out at 4%.

In the case of `c1cncc(CNc2ccccc2-c2nn[nH]n2)c1`, the INHIBITION was 27%.

Consider `CCn1cc(C(=O)N2CCOC(c3nc(-c4cccs4)no3)C2)cn1` (centres undefined), for which the INHIBITION is -36.52%.

Regarding `CCOCCn1nc(C2CCNCC2)n(Cc2ccccc2)c1=O`, the INHIBITION was determined as 49.95%.

As to `CN(C)C(=O)CCS(=O)(=O)Cc1cc(Cl)c2c(c1)OCCO2`, the INHIBITION came out at 48.21%.

Take `Cc1ccc(C(=O)N2C[C@H]3CCC[C@@]3(COCc3cccnc3)C2)s1`: the INHIBITION is -5.01%.

Turning to `N#Cc1cccc(CNC(=O)NC2CCN(CC(F)F)CC2)c1`, the INHIBITION amounted to 67.51%.

Take `CC(C)=CCCC(C)CN1CCC(n2cc(CO)nn2)CC1` (centres undefined): the INHIBITION turned out to be 55.66%.

For `O=C(C1CCCC1)N1C[C@@H]2CCN(c3cnccn3)C[C@@H]2C1`, the INHIBITION came to 28.75%.

Consider `Cc1nc(CN2CCOC3(CCCC3)C2)oc1C`, for which the INHIBITION worked out at 20.49%.

Turning to `COc1ccccc1C1=NOC(CC2(C(=O)NCCO)CCOCC2)C1` (centres undefined), the INHIBITION is on record as -39.01%.

In the case of `c1ccc(-c2nc(CCNCc3cccnc3)co2)cc1`, the INHIBITION is given as 30.88%.

As to `CCC(Nc1cccc(OC)c1)C(=O)NCc1ccc2c(c1)OCO2` (centres undefined), the INHIBITION was 11.6%.

In the case of `CCc1cc(N(C)Cc2[nH]nc3c2CCC3)nc(N2CCOCC2)n1`, the INHIBITION is 33.9%.

`CCn1nc(C)cc1C(=O)N1C[C@@H]2C[C@@H](c3nnc(C)[nH]3)O[C@@H]2C1`: the INHIBITION is on record as 24.23%.

On to `CCN(CC)CC1CCN(C(=O)CCn2cccn2)CC1`, for which the INHIBITION turned out to be -13.06%.

For the molecule `Cc1cc(NC(=O)NCC(C(C)C)N2CCOCC2)n(C)n1` (centres undefined), the INHIBITION amounted to 11.63%.

Regarding `CCOc1ncnc2c1CCN(S(=O)(=O)c1ccccc1)CC2`, the INHIBITION is reported as 55.07%.

For `Cc1ccc(C(=O)N2CCC[C@@H]2Cn2nnc3c(O)nc(C)nc32)cc1`, the INHIBITION turned out to be -15.93%.

As to `O=C(CCc1nccs1)N1CCCC(N2CCNC2=O)C1` (centres undefined), the INHIBITION is listed as 7.74%.

In the case of `COc1cccc(CN2CCCC(c3cc(C(N)=O)[nH]n3)C2)c1` (centres undefined), the INHIBITION is recorded as 54.99%.

As to `CC(C)c1ccc(S(=O)(=O)Cc2nc(N)nc(N(C)C)n2)cc1`, the INHIBITION is -25.72%.

In the case of `NC(=O)C(NC(=O)CSCc1ccc(Cl)s1)c1ccccc1` (centres undefined), the INHIBITION was 28.04%.

On to `CCc1noc(C(C)N2CCN(c3ccc(C#N)cn3)CC2)n1` (centres undefined), for which the INHIBITION is listed as -30.71%.

In the case of `CCOC(=O)N1CCN(C(=O)C2Cc3ccccc3CN2C)CC1` (centres undefined), the INHIBITION was found to be -55.24%.

Consider `Cc1noc(C)c1CN1CCN(c2ccnc(-c3ccccc3)n2)CC1`, for which the INHIBITION was -5.53%.

For the molecule `O=C(O)c1cc2c(nc1N1CCOCC1)CCN(C1CCOC1)CC2` (centres undefined), the INHIBITION is listed as -51%.

With `Cn1nnc2c1C(COCC1CC1)CN(C(=O)C1=CCCC1)C2` (centres undefined), the INHIBITION was 22.68%.

Turning to `Cn1ccnc1CN1C[C@H]2CN(S(=O)(=O)c3ccccc3)CCN2C1=O`, the INHIBITION worked out at 15.02%.

With `C1CCC(CO[C@@H]2CC[C@H]3[C@H]2OCCN3CC2CCOCC2)C1`, the INHIBITION is 42.01%.

In the case of `Cc1nnc(SCCC(=O)N(C)Cc2ccc(Cl)s2)[nH]1`, the INHIBITION is recorded as 55.36%.

Take `CCc1nc(CN2CCCC2c2c(C)nn(C)c2OC)no1` (centres undefined): the INHIBITION is on record as 23.94%.

As for `Cc1ccoc1C1=NNC(=CN2CCn3c(nnc3C(C)C)C2)O1`, the INHIBITION is 83.22%.

Take `Fc1ccc(CN2CCC3(CC2)CCN(c2ncccn2)CC3)cc1`: the INHIBITION is on record as 26.94%.

Consider `CCCS(=O)(=O)NCC1OCCc2cn(CC3CCOCC3)nc21` (centres undefined), for which the INHIBITION was 12.95%.

In the case of `CCN1CCN(CC(C)(O)c2cccc(C(F)(F)F)c2)CC1` (centres undefined), the INHIBITION came out at 69.41%.

With `CC1CN(C)CCN1C(=O)c1ccn(-c2ccccc2)n1` (centres undefined), the INHIBITION was 23.42%.
